Bioassay records: PubChem, National Center for Advancing Translational Sciences (NCATS)
Shown are actives, neighbours in structure and some others; about 6% of the full set was active somewhere.
D1 agonist – human D1 receptor agonism; AID 504660; HEK293 T-REx D1 cells, calcium flux, agonist mode; activation, % at 2 µM; P21728; 1% of 360,000 active; in the data active means activation above about 30%; further: 0% is about no effect
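Agonism was scored from calcium flux recorded over 180 s (1 read/s) after pintool compound addition, following a 10-cycle baseline. Cells were inducible force-coupled HEK293 TREx D1, plated overnight at 30 C and loaded with no-wash calcium dye.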
D3 ag – D3 dopamine receptor (human) agonism; AID 652048; D3R DiscoveRx beta-arrestin cells, luminescence, 90 min; 0.58% of 410,000 active; max activation, %; P35462; in the data active means max activation above about 30%; further: 0% is about no effect
Target sequence (P35462 whole entry, looked up): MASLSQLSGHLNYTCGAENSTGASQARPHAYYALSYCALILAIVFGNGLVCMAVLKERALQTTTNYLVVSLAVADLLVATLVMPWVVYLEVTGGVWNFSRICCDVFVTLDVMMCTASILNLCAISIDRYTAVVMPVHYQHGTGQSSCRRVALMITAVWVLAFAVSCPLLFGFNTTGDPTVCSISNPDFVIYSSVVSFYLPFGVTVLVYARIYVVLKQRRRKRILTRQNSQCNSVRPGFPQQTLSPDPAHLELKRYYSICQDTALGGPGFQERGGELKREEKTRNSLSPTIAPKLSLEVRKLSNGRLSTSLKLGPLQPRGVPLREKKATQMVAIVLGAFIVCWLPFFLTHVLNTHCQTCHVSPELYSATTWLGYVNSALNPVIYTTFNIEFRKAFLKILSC
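Cells at 1500/well, incubated overnight, then treated with pinned compounds (dopamine as control) for 90 min at 37 degrees C. DiscoveRx reagent added for 30 - 60 minutes at room temperature; luminescence read.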
DRD3 antagonist – D3 dopamine receptor (human) antagonism | P35462 | D3R cells, DiscoveRx beta-arrestin luminescence, antagonist mode; stronger effect = lower value | max response, negative = inhibition, % | 2.5% of 360,000 active | AID 652054; in the data active means max response below about -50%; further: on the % scale 0 is the no-effect control and ±100 the full control effect
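Cells expressing the human receptor were seeded at 1500 cells/well, incubated overnight at 37 degrees C in 5% CO2, then exposed to library compounds with dopamine controls for 90 minutes at 37 degrees C before luminescent detection.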
D1 antagonist – antagonists of human D1 dopamine receptor | AID 504652 | 3.2% of 360,000 active | HEK293 TREx D1 cells, calcium flux, dopamine EC80; stronger effect = lower value | P21728 | activity change, negative = inhibition, % at 10 µM; in the data active means activity change below about -30%; further: on the % scale 0 is the no-effect control and ±100 the full control effect
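Using tetracycline-induced force-coupled D1 Hek293 cells and a calcium dye, signals were followed for 180 s after compound, then for 180 s after EC80 dopamine, to detect inhibitors.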
D1 PAM – enhances dopamine response at the human D1 receptor | P21728 | HEK293 TREx D1 cells, calcium flux, dopamine EC20 potentiation | potentiation, % at 10 µM | 0.036% of 360,000 active | AID 504651; in the data active means potentiation above about 30%; further: 0% is about no effect
* = called active by the depositor; ? = inconclusive; · = no result shown; ! = a repeat was not active.

SMILES	D1 agonist	D3 ag	DRD3 antagonist	D1 antagonist	D1 PAM
CC1=CC(c2ccccc2)n2nnnc2N1 (configuration not stated)	5	2	-10	-35*	-5
COc1ccc(N2CCN(CC(O)COc3ccc(C)cc3C)CC2)cc1 (configuration not stated)	2	-7	-29	8	-6
CC1CCN(S(=O)(=O)c2ccc3c(c2)N(CC(=O)NCCc2ccc(Cl)cc2)C(=O)CO3)CC1	-1	-18	·	-1	-2
CCCCn1nc(C(=O)N(CCOC)c2c(N)n(CCCC)c(=O)[nH]c2=O)c2ccccc2c1=O	6	1	8	-30*	·
O=C1c2cccc3c([N+](=O)[O-])ccc(c23)C(=O)N1c1ccccn1	4	-10	-100*	-42*	-11
COc1ccc(N2CCN(CCNC(=O)Nc3ccc(C)c(Cl)c3)CC2)cc1	31*	-4	?	-12	0
CC(=O)Nc1ccc(S(=O)(=O)NC2(C(F)(F)F)C(=O)Nc3c2c(=O)[nH]c(=O)n3-c2cccc(Cl)c2)cc1 (configuration not stated)	0	5	·	4	-2
COc1ccc(OCC(=O)Nc2ccc(N3CCN(C(=O)c4ccco4)CC3)cc2)cc1	6	5	3	-8	-6
O=C1CN(C(=O)COC(=O)c2cccc(OCc3ccccc3)c2)c2ccccc2N1	7	6	-2	-89*	4
Cc1ccc(NC(=O)CCNS(=O)(=O)c2cccc3nonc23)cc1Cl	3	-13	-19	-32*!	-8
CCCCOc1ccc(S(=O)(=O)Nc2ccc(-c3ccc(N4CCCCC4)nn3)cc2)cc1	9	-1	·	-9	2
CN(C)c1ccc(C(CNC(=O)c2ccc(C(C)(C)C)cc2)N2CCCC2)cc1 (configuration not stated)	38*	-17	·	-9	3
CCc1cccc(C)c1NC(=O)Cn1ccn(Cc2ccc(Cl)cc2)c(=O)c1=O	3	-16	·	-8	-2
CCc1ccc(CN2CCN(c3ncccn3)CC2)cc1	1	61*	?	-24	-12
CCN(Cc1ccccc1)C(=O)Cn1c(=O)n(-c2ccc(F)c(Cl)c2)c(=O)c2sc3ccccc3c21	-1	1	·	10	0
CCS(=O)(=O)c1ccc(OC)c(N=Nc2ccc(O)c3ncccc23)c1	-1	3	5	10	-7
CCSc1nc2n(n1)C(c1ccc(Cl)cc1Cl)C(C(=O)Nc1ccccc1C)=C(C)N2 (configuration not stated)	0	-5	·	-34*	-5
Cn1c2cc(B(O)O)sc2c2cnn(Cc3c(F)cccc3Cl)c(=O)c21	11	·	·	-7	-8
Clc1cccc(-n2ncc3c(NCCCN4CCOCC4)ncnc32)c1	1	-18	·	-77*	3
CCCCCCCCCCCCCCCC[N+](C)(C)CC	41*	-16	10	-25	-7
O=C(NCCc1ccccc1)c1c[nH]c2c(F)cccc2c1=O	1	-4	-50*	-5	-4
COc1ccc(C(=O)N(c2ccc(C)cc2)S(=O)(=O)c2ccc(C)cc2)cc1	3	-14	·	10	-3
OC(c1ccc(Cl)c(Cl)c1)c1ncc(-c2ccccc2C(F)(F)F)[nH]1 (configuration not stated)	·	1	4	·	·
CC(C)(C)NC(=O)c1oc2ccccc2c1COc1ccccc1	31*	-2	-5	7	6
OCCN1CCN(CCOc2cccc(Cl)c2)CC1	4	40*	?	-13	-4
SMILES	D1 agonist	D3 ag	DRD3 antagonist	D1 antagonist	D1 PAM
CCOC(=O)/C=C/C(=O)Nc1cccc([N+](=O)[O-])c1	4	-5	-21	-15	-5
Cc1ccc(N2CC(NC(=O)c3ccccc3C(F)(F)F)CC2=O)cc1C (configuration not stated)	0	-1	·	·	5
CCCCCCSc1nsc(NC(=O)CCC)n1	13	2	-3	-39*	3
Cc1ccc(Cn2ccnc2SCC(=O)Nc2ccccc2C(F)(F)F)cc1	6	-6	·	2	-7
Cc1ccc(C(=O)c2c[nH]c(C(=O)NCc3cccnc3)c2)cc1	3	0	-14	-49*	-10
COc1ccc(-c2oc3ncnc(NCCCN4CCOCC4)c3c2-c2ccc(OC)cc2)cc1	3	-5	-94*	4	5
CCCCOc1ccc(C(=O)C(CN2CCOCC2)c2ccccc2)cc1 (configuration not stated)	2	-2	-54*	5	15
O=C(CCc1ccccc1)NC(c1cccs1)c1cc(Cl)c2cccnc2c1O (configuration not stated)	10	7	14	7	-3
Cc1ccc(OCCCNC2CCCC2)cc1	6	-2	-14	10	-5
CCN1CCN(c2c(S(=O)(=O)c3ccc(OC)cc3)cnc3cc(OC)c(OC)cc23)CC1	0	-2	·	-40*	-9
CSc1nc2sc3c(c2c(=O)n1C)CCCC3	2	11	20	6	-2
CC1(c2cccc(Br)c2)NC(=O)N(CC(=O)NC2CCCCC2)C1=O (configuration not stated)	0	-20	6	-34*	-2
COc1ccc(C(=O)Nn2c(C)nnc2-n2nc(C)cc2C)cc1OC	-2	-4	14	-31*	3
O=C1NC(=O)C(c2ccccc2[N+](=O)[O-])=C1Nc1ccc(O)c(Cl)c1	1	-26	-28	-38*	-10
COc1ccc(CCNC(=O)Cn2nc(C)n3c(cc4cc(F)ccc43)c2=O)cc1OC	2	6	·	-14	-4
CCOCCc1nn2c(=O)cc(COC(=O)c3cccc(C)c3)nc2s1	3	6	·	2	-3
CCCN(CCC)C(=O)Cn1c(=O)n(-c2cccc(C(F)(F)F)c2)c(=O)c2c(C)c(C)sc21	2	-4	·	-9	6
O=C(CN1C(=O)CCc2cc(Br)ccc21)Nc1ccc(OC(F)(F)F)cc1	1	1	·	3	0
COc1ccc(OCCCN2CCCC(C)C2)cc1 (configuration not stated)	4	-15	-60*	3	-14
CCn1c(=O)c(C(=O)NNC(=O)c2ccccc2Cl)c(O)c2ccccc21	66*	2	-13	16	-4
Cc1ccc(-n2nc(-c3ccc(F)cc3)c3cnc4cc5c(cc4c32)OCO5)cc1C	0	3	·	12	-2
Cc1ccc(COC(=O)c2ccc(-c3nnn(Cc4ccc(C)cc4)n3)cc2)cc1	0	-6	·	0	0
COc1cccc(-n2c(=O)c3c(C)c(C(=O)N(C)C)sc3n(Cc3ccc(F)cc3Cl)c2=O)c1	1	-11	·	-31*	3
CCc1ccc(NC(=O)Cn2c(=O)n(CCC(=O)NCCc3ccc(OC)c(OC)c3)c(=O)c3ccccc32)cc1	1	2	·	-8	2
COc1ccc(NC(=O)CSc2nc3sc(C)cc3c(=O)n2C)cc1	5	8	13	-34*	-4
